T cruzi growth-1: inhibitors of T. cruzi proliferation | T. cruzi beta-gal in NIH3T3, GalScreen luminescence, 90 h | inhibition, % at 8.34 µM | 77,000 tested, 5.9% active | AID 624255;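 active means mean inhibition above about 93%, with at least 55% of replicates each passing it, limit read from the data, passing the limit was not always enough; inconclusive means only one of those two conditions holds; inactive means neither condition holds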
Pf Dd2 inh: P. falciparum Dd2 growth inhibition. SYBR Green, 72 h; hits give low values. 94,000 tested, 2.3% active. activity change, % at 10 µM; in the data active means activity change below about -80%; inconclusive means no clear call, values can overlap the other calls
C diff HTS: inhibitors of Clostridium difficile growth | growth activity, negative = inhibition, % at 16 µg/mL (by protocol) | 86,000 tested, 0.25% active | Clostridium difficile clinical isolate growth, OD600, 24 h; hits give low values | AID 1259249;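 active means mean growth activity at or below -80% and every replicate also at or below -80%; inconclusive means mean at or below -80% but some replicate above -80%; inactive means mean growth activity above -80%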;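 further: 0% = DMSO wells and -100% = levofloxacin 16 µg/mL wells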
T cruzi growth-2: inhibitors of T. cruzi proliferation. shares compounds with T cruzi growth-1. T. cruzi beta-gal in NIH3T3, GalScreen luminescence, 90 h. inhibition, % at 8.35 µM. 5,600 tested, 72% active. AID 651739;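 active means mean replicate inhibition above about 95% and at least 55% of replicates individually reaching it, limit read from the data; inconclusive means only one of the two criteria is met; inactive means neither criterion is met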
T cruzi growth-3: Trypanosoma cruzi proliferation inhibition | inhibition, % at 2.09 µM | shares compounds with T cruzi growth-1 | T. cruzi beta-gal in NIH3T3, GalScreen luminescence, 90 h | 5,600 tested, 21% active | AID 651740;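 active means mean inhibition above about 95%, with at least 55% of replicates also reaching it, limit read from the data; inconclusive means meets just one of the two conditions; inactive means meets neither condition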;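 further: plate controls were neutral control median for no effect and positive control median for full effect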
3T3 cytotox: kills mouse NIH/3T3 fibroblasts; shares compounds with T cruzi growth-1; NIH/3T3 viability, CellTiter-Glo ATP luminescence, 90 h; cytotoxicity (signal decrease), % at 8.35 µM; 5,600 tested, 14% active; AID 651742;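 active means mean signal decrease across replicates above about 35% based on untreated-well scatter, with enough replicates individually passing, limit read from the data; inconclusive means no rule stated though some were filed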;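 further: 0% = median of neutral control wells and 100% = median of positive control wells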
3T3 cytotox 2: kills mouse NIH/3T3 fibroblasts; shares compounds with T cruzi growth-1; NIH/3T3 viability, CellTiter-Glo ATP luminescence, 90 h; inhibition, % at 24.9 µM; AID 651744; 5,600 tested, 56% active;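 active means mean loss of cell viability signal at or above a set limit, and enough replicates individually reaching it; inconclusive means meets only the mean limit or only the replicate share; inactive means meets neither condition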;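 further: 0% = median of neutral control wells and 100% = median of positive control wells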
Starred values were filed as active, the others as inactive; ? = inconclusive; / = no result shown. Most compounds without a hit are left out; they make up all but 6.7% or so of the library.

SMILES | T cruzi growth-1 | Pf Dd2 inh | C diff HTS | T cruzi growth-2 | T cruzi growth-3 | 3T3 cytotox | 3T3 cytotox 2
Cc1noc(C)c1S(=O)(=O)N(C)C[C@H]1OCCCC[C@H](C)Oc2ccc(NC(=O)Nc3cccc4ccccc34)cc2C(=O)N([C@@H](C)CO)C[C@@H]1C | 99.9* | -84.8* | -5.3 | 108.7* | ? | 6.9 | 53.6*
C[C@@H]1CN([C@H](C)CO)C(=O)Cc2cc(NS(=O)(=O)c3ccccc3)ccc2O[C@@H]1CN(C)Cc1ccc(-c2ccccc2)cc1 | 67.1 | 13.6 | 2.8 | / | / | / | /
COC(=O)[C@@H]1[C@@H](CO)[C@@H]2Cn3c(ccc(C4=CCCC4)c3=O)[C@@H]2N1C(=O)C1CCCC1 | 58.4 | 9.0 | -2.4 | / | / | / | /
COc1ccc2c3c([nH]c2c1)[C@H](CO)N(C(=O)c1ccncc1)CC31CN(C(=O)C2CCC2)C1 | / | 33.2 | -6.6 | / | / | / | /
C[C@@H]1CN([C@@H](C)CO)C(=O)c2cc(NC(=O)Nc3ccc4c(c3)OCO4)ccc2O[C@@H](C)CCCCO[C@@H]1CN(C)CC1CCCCC1 | -43.2 | -79.3 | 2.2 | / | / | / | /
COc1ccc2c3c([nH]c2c1)[C@H](CO)N(C(C)=O)CC31CCN(Cc2ccccc2Cl)CC1 | / | -50.5 | 2.3 | / | / | / | /
COc1ccc(NC(=O)Nc2ccc3c(c2)C(=O)N([C@H](C)CO)C[C@@H](C)[C@@H](CN(C)Cc2ccc(C(F)(F)F)cc2)OCCCC[C@H](C)O3)cc1 | 99.7* | -70.3 | 5.9 | 85.4 | 108.1* | 17.5 | -3.6
C[C@H](CO)N1C[C@H](C)[C@@H](CN(C)Cc2ccncc2)Oc2ncc(C#Cc3ccccn3)cc2C1=O | ? | -2.6 | -0.5 | 108.0* | 46.8 | -14.5 | 6.9
C[C@H]1CCCCO[C@@H](CN(C)CC2CCCCC2)[C@@H](C)CN([C@@H](C)CO)C(=O)c2cc(NC(=O)c3ccccc3)ccc2O1 | 38.7 | ? | 5.0 | / | / | / | /
CN(C)C(=O)c1ccc(-c2ccc([C@@H]3[C@H]4CN(C(=O)C5CCCC5)CCCCN4[C@H]3CO)cc2)cc1 | 114.3* | 9.5 | -12.8 | 80.1 | 59.6 | 37.6* | 37.6*
COc1ccccc1NC(=O)N[C@H]1CC[C@H](CCNS(=O)(=O)c2ccc(C)cc2)O[C@@H]1CO | / | 8.2 | 2.9 | / | / | / | /
O=C(C[C@@H]1CC[C@H]2[C@@H](COC[C@@H](O)CN2C(=O)Nc2ccc(Cl)c(Cl)c2)O1)NCc1ccc(F)cc1 | -33.8 | 2.5 | -28.1 | / | / | / | /
CO[C@@H]1CN(C)C(=O)c2ccc(NC(=O)Nc3cccc(F)c3)cc2OC[C@H](C)NC[C@@H]1C | 27.4 | 7.1 | / | / | / | / | /
CN(C)C(=O)[C@H]1[C@H](CO)[C@H]2Cn3c(ccc(C4=CCCC4)c3=O)[C@@H]1N2CC1CCCC1 | / | 10.6 | 4.6 | / | / | / | /
CC(C)NC(=O)Nc1ccc2c(c1)C(=O)N([C@H](C)CO)C[C@@H](C)[C@H](CN(C)C(=O)c1ccncc1)OCCCC[C@@H](C)O2 | 22.3 | 28.6 | -4.1 | / | / | / | /
COc1ccc2c3c(n(C)c2c1)[C@H](CO)N(S(C)(=O)=O)CC31CN(C(=O)Nc2cccc(F)c2)C1 | / | -3.1 | 2.1 | / | / | / | /
CN(C)C(=O)c1cccc(-c2ccc3c(c2)[C@@H]2[C@@H](CCN2C(=O)C2CCOCC2)[C@H](CO)N3)c1 | ? | 3.3 | 2.0 | 98.7* | 26.3 | -14.3 | -9.4
COc1ccc(S(=O)(=O)N(C)C[C@@H]2OCCCC[C@@H](C)Oc3ccc(NC(=O)Nc4ccc(F)cc4)cc3C(=O)N([C@H](C)CO)C[C@@H]2C)cc1 | 52.2 | -79.6 | 8.4 | / | / | / | /
CCC(=O)N(C)C[C@@H]1Oc2cc(C#CC3CCCCC3)ccc2S(=O)(=O)N([C@@H](C)CO)C[C@@H]1C | ? | -74.3 | -2.9 | 99.7* | 85.5 | 24.2 | 106.1*
CNC[C@@H]1Oc2cc(C#Cc3ccccc3OC)ccc2S(=O)(=O)N([C@@H](C)CO)C[C@H]1C | 105.3* | / | -4.0 | 104.5* | 84.3 | 9.9 | 103.9*
CC(=O)NC[C@@H]1[C@@H](c2ccc(C3=CCCCC3)cc2)[C@H](CO)N1C(=O)NC(C)C | 6.8 | -3.2 | -9.2 | / | / | / | /

Screens from PubChem BioAssay.
